Measured values: the supplement of paper PMC6555819

Key:
Test in all cases: PBM binding z-score (relative to random genomic background probes); higher = stronger binding; sequences stand for … in GC…GCGATTGACAGCGTAGAATGAAGG
[1] = tested on: FXR:RXRa (NR concentration 270 nM, RXRa partner concentration 90 nM)
How it was run: (§1)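 Custom Agilent 4×180K protein-binding microarrays carried double-stranded probes, each with a 34-nt variable region. These regions held direct-repeat seeds, single-nucleotide variants, half-site ablations and random human genomic background sequences. Ligand-free nuclear receptor dimers were incubated on the arrays for 1 h, antibodies against each partner (one per run) detected binding, and scanned fluorescence was regression-normalized. Binding z-scores take the random background probes as reference.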

[2] = tested on: LXRa:RXRa (NR concentration 270 nM, RXRa partner concentration 90 nM)
How it was run: as §1

[3] = tested on: LXRa homodimer (NR concentration 270 nM)
How it was run: as §1

[4] = tested on: LXRb:RXRa (NR concentration 270 nM, RXRa partner concentration 90 nM)
How it was run: as §1

[5] = tested on: LXRb homodimer (NR concentration 270 nM)
How it was run: as §1

[6] = tested on: PPARa:RXRa (NR concentration 270 nM, RXRa partner concentration 90 nM)
How it was run: as §1

[7] = tested on: PPARg:RXRa (NR concentration 180 nM, RXRa partner concentration 90 nM)
How it was run: as §1

[8] = tested on: PPARg:RXRa 270nM:90nM, anti-RXR (NR concentration 270 nM, RXRa partner concentration 90 nM)
How it was run: as §1

[9] = tested on: PPARg:RXRa 30nM:10nM, anti-RXR (NR concentration 30 nM, RXRa partner concentration 10 nM)
How it was run: as §1

[10] = tested on: PPARg:RXRa 90nM:30nM, anti-RXR (NR concentration 90 nM, RXRa partner concentration 30 nM)
How it was run: as §1

[11] = tested on: PPARg:RXRa DBDmut IVT, anti-RXR (DBD mutation: RXRa K156A/R161A, NR concentration 270 nM, RXRa partner concentration 90 nM)
How it was run: as §1

[12] = tested on: PPARg:RXRa IVT, anti-PPARg (NR concentration 270 nM, RXRa partner concentration 90 nM)
How it was run: as §1

[13] = tested on: PPARg DBDmut:RXRa IVT, anti-PPARg (DBD mutation: PPARg1 K132A/R137A, NR concentration 270 nM, RXRa partner concentration 90 nM)
How it was run: as §1

[14] = tested on: PPARg DBDmut IVT, anti-PPARg (DBD mutation: PPARg1 K132A/R137A, NR concentration 270 nM)
How it was run: as §1

[15] = tested on: PPARg homodimer (NR concentration 180 nM)
How it was run: as §1

[16] = tested on: PXR:RXRa (NR concentration 270 nM, RXRa partner concentration 90 nM)
How it was run: as §1

[17] = tested on: PXR homodimer (NR concentration 270 nM)
How it was run: as §1

[18] = tested on: RARa:RXR (NR concentration 270 nM, RXRa partner concentration 90 nM)
How it was run: as §1

[19] = tested on: RARa homodimer (NR concentration 270 nM)
How it was run: as §1

[20] = tested on: RARb:RXRa (NR concentration 270 nM, RXRa partner concentration 90 nM)
How it was run: as §1

Sequence | PBM binding z-score [1] | PBM binding z-score [2] | PBM binding z-score [3] | PBM binding z-score [4] | PBM binding z-score [5] | PBM binding z-score [6] | PBM binding z-score [7] | PBM binding z-score [8] | PBM binding z-score [9] | PBM binding z-score [10] | PBM binding z-score [11] | PBM binding z-score [12] | PBM binding z-score [13] | PBM binding z-score [14] | PBM binding z-score [15] | PBM binding z-score [16] | PBM binding z-score [17] | PBM binding z-score [18] | PBM binding z-score [19] | PBM binding z-score [20]
ATGTGTAGGTTAGCTGGGGTCATTCAGACTAGGC | 4.6 | 5.92 | 2.89 | 4.92 | 2.24 | 4.77 | 2.38 | 3.24 | 1.16 | 2.54 | 2.74 | 3.09 | 1.93 | 2.25 | 3.23 | 6.41 | 5.39 | 6.36 | 2.17 | 3.25
CCGACTGGGGCAGAACGGTTACCATACCATCCGG | -0.431 | -0.676 | -0.691 | -0.711 | -1.24 | -0.574 | 0.748 | -0.447 | -0.36 | -1.03 | 1.2 | 0.551 | -1.28 | -1.18 | -0.513 | -0.96 | -0.492 | -0.872 | -0.367 | 0.227
ATCTCTAGGTAAGACTCAGTTCAGTGGAGAACGC | 0.367 | 0.505 | 0.914 | 0.328 | 0.692 | 0.228 | 0.00731 | 0.28 | 0.129 | 0.315 | 1.76 | 1.05 | 0.655 | 0.595 | 1.2 | 1.32 | 1.24 | 0.355 | 0.601 | 0.727
ATCTCTAGGTAAAAGTTCAGTGAGTCCCGAGGAT | 0.932 | 1.64 | 1.36 | 1.11 | 0.656 | 4.26 | 7.9 | 7.98 | 7.48 | 9.16 | 2.37 | 3.88 | 1.34 | 1.28 | 1.47 | 2.06 | 2.57 | 1.47 | 0.867 | 2.21
GGAACGATGGCATTCGAGTTGATAGCATGGCGAT | -0.471 | -0.604 | -0.706 | -0.979 | -1.12 | -0.689 | 0.643 | -0.465 | -0.325 | -0.434 | -0.377 | -0.247 | -0.636 | -0.427 | -0.633 | -0.0726 | -0.789 | -0.647 | -0.81 | -0.501
ATCTCTAGGTAAAAGTTCAGTGTATCCCGAGGAT | 0.805 | 1.47 | 1.82 | 1.14 | 0.968 | 4.08 | 7.71 | 8.23 | 7.05 | 9.47 | 2.32 | 3.71 | 1.69 | 1.72 | 1.66 | 2.25 | 2.23 | 1.53 | 1.59 | 2.5
GCTATTAGTTGAAAGGGTAACCGAATGATTCTCG | -0.0135 | 0.398 | 0.254 | 0.557 | -0.148 | 1.63 | 1.39 | 3.38 | 1.36 | 3.03 | 0.535 | 0.734 | 0.307 | 0.443 | 0.807 | 0.366 | 0.207 | 1.02 | 0.465 | 0.813
ATATGTAGGTTATCGGGTCATTAAGTTTGCGCAT | 3 | 2.85 | 1.77 | 2.95 | 1.02 | 5 | 7.09 | 6.08 | 3.81 | 5.71 | 7.51 | 7.55 | 2.77 | 2.29 | 2.72 | 4.08 | 9.55 | 3.8 | 1.51 | 2.62
CCTCCTGGGCCAAAAAGGTCATTGATGCCGATAA | 3.19 | 3.89 | 2.81 | 4.12 | 0.202 | 4.47 | 0.997 | 2.63 | 0.448 | 1.63 | -0.0525 | 1.53 | -0.96 | -0.947 | 2.51 | 4.62 | 2.5 | 4.44 | 0.621 | 3.9
AATACAGGGTCACTAGGCGAGAGTAGGTACGAAT | 6.08 | 4.92 | 1.02 | 3.94 | 1.26 | 5.66 | 7.02 | 6.14 | 2.65 | 4.89 | 3.92 | 5.14 | 1.72 | 0.921 | 2.09 | 3.16 | 0.858 | 4.27 | 1.4 | 4.29
TCATGTAGGTAAAAGGTGAAAGTCGGTGTGGTAA | 1.69 | 1.64 | 0.309 | 1.98 | 0.274 | 5.78 | 9.58 | 8.82 | 8.8 | 9.11 | 5.39 | 5.6 | 0.711 | 0.765 | 2.48 | 1.67 | 0.518 | 2.72 | 1.33 | 1.81
TCTCGGAGGACACGAAGGTCAGAACTTTCCAGAG | 0.92 | 1.16 | 0.605 | 1.31 | -0.708 | 1.69 | 0.527 | 1.59 | 2.55 | 1.96 | 1.69 | 0.656 | 0.251 | -1.14 | 1.13 | 1.84 | 1.09 | 1.81 | 0.264 | 3.08
CCGACTGGGGCAAGGTTACCCTAACGCACAGCCA | 0.301 | 0.334 | -0.217 | 0.52 | -1.15 | 1.88 | 2.75 | 3.18 | 0.752 | 2.75 | 2.55 | 3.74 | -0.273 | -0.891 | 0.107 | 0.232 | -0.208 | 0.791 | -0.576 | 1.58
TATACAGGGTCAATGGCCAGAGTACGAATGTCGA | 5.92 | 5.45 | 1.39 | 3.89 | 2.05 | 5.16 | 5.11 | 4.94 | 2.12 | 3.87 | 1.79 | 3.99 | 1.48 | 1.03 | 1.97 | 3.23 | 0.633 | 3.75 | 0.771 | 4.05
